In PubChem BioAssay AID720540 (National Center for Advancing Translational Sciences (NCATS), 2013):
In all, about 1,300 compounds went through this assay and about 460 (35%) were called active. Inconclusive results (about 39%) are left out. Calls follow the shape of the dose curve; as a rule, active = well fitted inhibition curve with a large enough effect; inconclusive = small, poorly fitted or top-dose-only effect; inactive = flat fitted curve, though single readings scatter. The list shows a part of the results.

Each molecule was assayed against Protein phosphatase EYA2 (Homo sapiens) (UniProt O00167) (assay: qHTS for Inhibitors of the Phosphatase Activity of Eya2: Confirmatory Assay for Cherry-picked Compounds). Settings: purified EYA2 phosphatase activity, qHTS confirmation; series mostly up to 46.1 µM.
Method in brief: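 Eya2 (0.2 uM working solution) preincubated 10 min at room temperature with compound in pH 7.5 HEPES buffer with MgCl2, BSA, DTT. OMFP added (50 uM working solution), 10 min more; fluorescence 485/525 nm, normalized to EGTA and DMSO.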
Also: nearly all actives have a fitted effect of over 65% in size.
Potency is read from the fitted curve at half-maximal effect.

Sequence of Protein phosphatase EYA2 (Homo sapiens) (O00167 whole entry, looked up): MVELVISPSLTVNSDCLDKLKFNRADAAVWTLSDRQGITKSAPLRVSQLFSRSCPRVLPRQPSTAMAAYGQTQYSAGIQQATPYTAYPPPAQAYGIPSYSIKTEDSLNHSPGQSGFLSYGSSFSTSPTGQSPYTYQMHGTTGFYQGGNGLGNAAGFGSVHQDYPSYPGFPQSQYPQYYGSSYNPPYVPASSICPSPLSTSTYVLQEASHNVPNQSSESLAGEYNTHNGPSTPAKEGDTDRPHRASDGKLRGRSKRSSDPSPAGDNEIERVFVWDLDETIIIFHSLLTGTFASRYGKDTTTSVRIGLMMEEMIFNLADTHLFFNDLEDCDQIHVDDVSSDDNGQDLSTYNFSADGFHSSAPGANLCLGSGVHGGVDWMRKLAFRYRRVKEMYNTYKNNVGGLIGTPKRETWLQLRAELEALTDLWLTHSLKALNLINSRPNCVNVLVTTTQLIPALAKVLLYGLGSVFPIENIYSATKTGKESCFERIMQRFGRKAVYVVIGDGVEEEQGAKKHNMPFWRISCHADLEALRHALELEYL

| SMILES | Potency |
| --- | --- |
| Cc1ccc(SCc2nc(N)nc(Nc3ccccc3C)n2)cc1C | inactive |
| COc1ccc(NC(=O)c2ccc(COc3ccccc3)o2)c(OC)c1 | inactive |
| COc1cc(C=NO)nc(-c2ccccn2)c1 | 1.2 µM (active) |
| Cc1cc(Nc2ccc([N+](=O)[O-])cc2)c2ccccc2n1 | inactive |
| O=C(O)C1=C[C@@H](c2csc3ccccc23)C[C@@H](OCc2ccc(CO)cc2)O1 | inactive |
| CC1CCN(C2=C(NS(=O)(=O)c3ccc(Br)cc3)C(=O)c3ccccc3C2=O)CC1 | 3.79 µM (active) |
| c1ccc(-c2ccc(C3=Nn4c(nnc4-c4cc(-c5ccccc5)n[nH]4)SC3)cc2)cc1 | inactive |
| O=C1c2cccc3cccc(c23)C(=O)N1CCCN1CCN(c2ccc(F)cc2)CC1 | 15.1 µM (active) |
| O=C1C=C(Nc2ccccc2)C(=O)c2ccccc21 | 6.01 µM (active) |
| O=C(NC1=C(Nc2ccc(F)cc2)C(=O)c2ccccc2C1=O)c1ccc(Cl)cc1 | inactive |
| Cc1ccc(N=Cc2cccc(O)c2O)c(C)c1 | inactive |
| CC(=O)Oc1ccccc1C(=O)Oc1ccc(/C=N/n2cnnc2)cc1 | 16.9 µM (active) |
| O=C(NCCCO)c1ccc2nc(-c3ccco3)c(-c3ccco3)nc2c1 | 9.53 µM (active) |
| CCOC(=O)c1[nH]c2ccc(C(=O)OC)cc2c1C(=O)OCC | 13.5 µM (active) |
| O=C(O)c1ccc2c(=O)n3cc(C(=O)c4ccccc4O)cc(Cl)c3nc2c1 | 15.1 µM (active) |
| CCOC(=O)C1CCCN(C2=C(NS(=O)(=O)c3ccc(Br)cc3)C(=O)c3ccccc3C2=O)C1 (stereo not given) | 9.53 µM (active) |
| COc1ccc2ccccc2c1C=NN1CCCCC1 | 16.9 µM (active) |
| COc1ccc(CC(CC(=O)O)C(=O)Nc2ccc(Cl)c(Cl)c2)cc1 (stereo not given) | inactive |
| C#Cc1cccc(NC(=O)CSc2nnc(-c3ccc(C(F)(F)F)cn3)o2)c1 | 15.1 µM (active) |
| Cc1cccc(NC(=S)N(CCN2CCOCC2)Cc2cc3cc4c(cc3[nH]c2=O)OCCO4)c1 | inactive |
| O=C(O)c1ccccc1NC(c1ccccc1)c1ccc2cccnc2c1O (stereo not given) | 3.38 µM (active) |
| CN(C)c1ccc(/C=C2\C=Cc3ccccc32)c(Cl)c1 | 6.75 µM (active) |
| CCN1CCN(c2ncnc3scc(-c4ccc(C)cc4)c23)CC1 | inactive |
| CCOC(=O)c1c2ccc(OCC(=O)NN)cc2n2ccccc12 | inactive |
| COc1ccccc1C(=O)Nc1c[nH]c(=O)[nH]c1=O | inactive |
